The AC50 is the midpoint of the concentration-response curve, whichever way the signal moves. As a reminder, the inhibition is the relative decrease from the control value, in per cent.

Test [1] in a line: growth inhibition of DIPG glioma cells, dose response, cell-based, SU-DIPG-XVII, MIPE5.0, CellTiter-Glo, qHTS (AID 1347060; cut-off not given, nearly all actives have AC50 up to about 26 µM;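 on AC50: cells exposed to compound for 48 hours before viability readout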). The following applies: SU-DIPG-XVII viability, CellTiter-Glo ATP luminescence. (In general: In ATP-based viability assays light output follows the ATP content of the culture.)
Test [2] in a line: viability loss in pontine glioma line – cell-based, SU-DIPG-XXV, MIPE5.0, CellTiter-Glo, qHTS, dose response (AID 1347065; cut-off not given, nearly all actives have AC50 up to about 26 µM;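 further: cells exposed to compound for 48 hours before ATP readout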). The conditions noted are these: CellTiter-Glo ATP luminescence.
The nature of test [3]: growth inhibition of DIPG glioma cells, dose response, cell-based, SU-DIPG-XIII, MIPE5.0, CellTiter-Glo, qHTS (AID 1347064; cut-off not given, nearly all actives have AC50 up to about 23 µM;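 on AC50: cells exposed to compound for 48 hours before the viability read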). The following applies: SU-DIPG-XIII viability, CellTiter-Glo ATP luminescence.
Test [4] is described as follows: SU-DIPG-XXV glioma cell viability, MIPE5.0 library, qHTS (AID 1347068; cut-off not given, nearly all actives have IC50 up to about 30 µM).
Test [5] can be described thus: JHH-DIPG-1 glioma cell viability, MIPE5.0 library, CellTiter-Glo luminescence, qHTS (AID 1347067; cut-off not given, nearly all actives have AC50 up to about 26 µM;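 further: cells exposed to compound for 48 hours before readout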). The conditions noted are these: JHH-DIPG-1 glioma viability, CellTiter-Glo ATP luminescence.
A short description of test [6]: LFS_MB_P medulloblastoma growth inhibition, cell-based, chromothripsis tumors, cisplatin or BGB combos (AID 1671449).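 Further: cells exposed for 96 hours; 0% = vehicle DMSO and 100% = killing by high DMSO.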 The following applies: LFS_MB_P medulloblastoma cells.
Test [7] is described as follows: HDN33 neuroblastoma growth inhibition, cell-based, chromothripsis tumors, cisplatin or BGB combos (AID 1671450).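 Further: cells exposed to compound for four days; 0% = vehicle DMSO and 100% = cell killing by high DMSO.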 The conditions noted are these: HDN33 neuroblastoma cells, stronger effect = higher value.
The nature of test [8]: ICB984 medulloblastoma cell growth inhibition, synergistic combos for chromothripsis tumors, cisplatin or BGB combos (AID 1671451; call rule not given here;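 further: cells exposed for 96 hours before readout; 0% = vehicle DMSO and 100% = killing by high DMSO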). The following applies: ICB984 medulloblastoma cells, drug combinations, stronger effect = higher value.
The nature of test [9]: LFS_MB_1R medulloblastoma cell growth inhibition, synergistic combos for chromothripsis tumors, cisplatin or BGB combos (AID 1671452).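 Further: cells exposed for 96 hours before readout.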 The following applies: LFS_MB_1R medulloblastoma cells, stronger effect = higher value.
A short description of test [10]: HTB85 osteosarcoma cell growth inhibition, synergistic combos for chromothripsis tumors, BGB or cisplatin IC20 combos (AID 1671453).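 Further: cells exposed for 96 hours before readout; 0% = vehicle DMSO and 100% = high DMSO killing control.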 The conditions noted are these: HTB85 osteosarcoma cells, drug combinations, stronger effect = higher value.
The nature of test [11]: CRL2098 osteosarcoma cell growth inhibition, synergistic combos for chromothripsis tumors, BGB or cisplatin IC20 combos (AID 1671454).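 Further: cells exposed for 96 h before readout; 0% = vehicle DMSO and 100% = killing by high DMSO.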 The conditions noted are these: CRL2098 osteosarcoma cells, drug combinations, stronger effect = higher value.
A short description of test [12]: HD-MB03 medulloblastoma cell growth inhibition, synergistic combos for chromothripsis tumors, BGB or cisplatin IC20 combos (AID 1671455; in the data active means inhibition above about 83%;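 further: 0% = vehicle DMSO and 100% = high DMSO as cytotoxic control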). The following applies: HD-MB03 medulloblastoma cells, stronger effect = higher value.
Test [13] can be described thus: UWB1.289 ovarian carcinoma cell growth inhibition, synergistic combos for chromothripsis tumors, BGB or cisplatin combos (AID 1671456).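 Further: cells exposed to compound for four days; 0% = vehicle DMSO and 100% = killing by high DMSO.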 The following applies: UWB1.289 ovarian carcinoma cells, stronger effect = higher value.
Test [14] in a line: LFS_MB_2R medulloblastoma cell growth inhibition, synergistic combos for chromothripsis tumors, cisplatin combos (AID 1671457).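 Further: cells exposed to compound for four days before readout.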 The following applies: LFS_MB_2R medulloblastoma cells, stronger effect = higher value.
Test [15] can be described thus: MDA-MB-436 breast carcinoma cell growth inhibition, synergistic combos for chromothripsis tumors, BGB or cisplatin combos (AID 1671458; call rule not given here;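 further: cells exposed for 96 hours; 0% = vehicle DMSO and 100% = killing by high DMSO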). The conditions noted are these: MDA-MB-436 breast carcinoma growth inhibition, drug combinations, stronger effect = higher value.
A short description of test [16]: UWB1.289_BRCA1 ovarian cancer growth, cell-based, BGB or cisplatin combinations (AID 1671459). The following applies: UWB1.289 BRCA1 ovarian carcinoma, drug combinations, stronger effect = higher value.
Test [17] is described as follows: human astrocyte viability loss, single and combined drugs, cytotoxicity control for chromothriptic childhood tumor combination screen, cell-based, BGB or cisplatin IC20 combos (AID 1671460).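 Further: cells exposed to compounds for 96 hours before viability readout; 0% = vehicle and 100% = killing control.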 The conditions noted are these: Human astrocytes, drug combinations, stronger effect = higher value.
Test [18] in a line: growth inhibition of BT084 medulloblastoma cells, cell-based, ICGC_MB145, cisplatin and BGB IC40 combos (AID 1671461).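 Further: cells exposed to drugs for 96 hours; 0% = vehicle DMSO and 100% = high DMSO full killing control.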 The conditions noted are these: drug combinations, stronger effect = higher value.
Test [19] in a line: growth inhibition of RCMB18 medulloblastoma cells, cell-based, cisplatin and BGB IC40 combos (AID 1671462).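 Further: cells exposed to compound for four days.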 The conditions noted are these: stronger effect = higher value.
The nature of test [20]: growth inhibition of CRL1545 osteosarcoma cells, cell-based, cisplatin and BGB IC20 combos (AID 1671464).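 Further: cells exposed to compound for 96 hours before readout; 0% = vehicle DMSO and 100% = high DMSO killing control.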 The following applies: stronger effect = higher value.
The mark [21] stands for this setting: measured here: combination with BGB IC40, at 0.05 µM.
[22] abbreviates: measured here: with BGB IC20 combination, at 0.5 µM.
[23] abbreviates: measured here: with cisplatin IC20 combination, at 0.5 µM.
Where [24] appears, read: measured here: combination with cisplatin, at 0.5 µM.
The mark [25] stands for this setting: measured here: combination with cisplatin, at 5 µM.

Results filed as inconclusive are left out. Activity calls are given as the source filed them. Unless noted, no stated cut-off is given here; in the data, active means inhibition above about 80%; inactive means the rest.

`CCN(CC)C(=O)Cc1csc(NS(=O)(=O)c2cccc(Cl)c2C)n1`: the call in [1] and in test [2] was inactive.

With `Cn1c(=O)c(-c2c(Cl)cccc2Cl)cc2cnc(Nc3cccc(C(=O)O)c3)nc21`, the concentration at half-maximal activity (AC50) in test [1] was 1.48 µM (active); in test [3], 2.35 µM (active). The compound was called inactive in test [4].

For the compound `CC(C)Oc1ccc(-c2nc(-c3cccc4c3CC[C@@H]4NCCO)no2)cc1C#N`, the AC50 was 20.9 µM (active) in test [1] and 16.6 µM (active) in test [2].

On to `NC(=O)c1nc(F)c[nH]c1=O`, for which the compound was classed as inactive in test [1], in test [3], in test [5] and in test [4]. The inhibition is -5.96% (inactive) in [6] (at 0.5 µM, stronger effect = higher value); -6.89% in test [6] (measured here: combination with BGB IC20, at 0.005 µM); 86.3% in [6] (measured here: combination with BGB IC40, at 0.005 µM); 2.5% in [6] (setting [21]); -12.3% in test [6] (measured here: combination with cisplatin, at 0.5 µM, stronger effect = higher value); -15% in test [6] (measured here: combination with cisplatin, at 5 µM, stronger effect = higher value). In addition, the inhibition in test [7] (BGB combo, at 5 µM) is -13.7%; in test [7] (at 0.5 µM), 0.69% (inactive); in [7] (cisplatin combo, at 5 µM), -13.9%; in test [7] (setting [22]), -3.64%; in test [7] (setting [23]), -5.09%; in test [7] (single agent, at 5 µM), 9.18%. For the same compound, the inhibition was -3.29% in [8] (BGB IC20 combo, at 0.005 µM); -2.11% in test [8] (BGB IC40 combo, at 0.005 µM); 0.125% in [8] (BGB IC40 combo, at 0.05 µM); 0.29% (inactive) in test [8] (at 0.5 µM); -4.93% in [8] (cisplatin combo, at 0.05 µM); 4.34% in [8] (cisplatin combo, at 0.5 µM). The inhibition is 4.92% in test [8] (cisplatin combo, at 5 µM); -8.47% in test [8] (measured here: 5 uM single agent, at 5 µM); 1.01% (inactive) in test [9] (at 0.5 µM); 2.61% in test [9] (setting [21]); -16.3% in test [9] (setting [24]); 16.6% in test [9] (setting [25]). Besides, the inhibition in [10] (at 0.5 µM) was 1.18% (inactive); in test [10] (measured here: with BGB IC20, at 0.5 µM) it was -2.45%; in test [10] (measured here: with BGB IC20, at 5 µM), 5.78%; in test [10] (measured here: with cisplatin IC20, at 0.5 µM), -2.57%; in [10] (measured here: with cisplatin IC20, at 5 µM), 4.67%; in test [10] (single agent, at 5 µM), 17.5%. For the same compound, the inhibition was -7.02% (inactive) in test [11] (at 0.5 µM); -19% in test [11] (measured here: combination with BGB at IC20, at 0.5 µM); 9.34% in test [11] (measured here: combination with cisplatin at IC20, at 0.5 µM); 0.58% (inactive) in [12] (at 0.5 µM); 5.69% in test [12] (measured here: combo with BGB at IC20, at 0.5 µM); -1.93% in test [12] (measured here: combo with cisplatin at IC20, at 0.5 µM). Besides, the inhibition is 4.26% (inactive) in test [13] (at 0.5 µM); 6.54% in [13] (measured here: inhibition with BGB combination, at 0.05 µM); -1.23% in test [13] (measured here: inhibition with cisplatin combination, at 0.05 µM); 1.33% (inactive) in test [14] (at 0.5 µM); 5.37% in test [14] (setting [24]); 9.87% in [14] (setting [25]). The inhibition was -2.87% (inactive) in [15] (at 0.5 µM); -1.29% in [15] (measured here: BGB combination, at 0.5 µM); -9.17% in test [15] (measured here: BGB combination, at 5 µM); -10.9% in test [15] (measured here: cisplatin combination, at 0.5 µM); -5.06% in test [15] (measured here: cisplatin combination, at 5 µM); -6.18% in test [16] (BGB combination, concentration series, at 5 µM). Further, the inhibition in [16] (at 0.5 µM) was 1.49% (inactive); in test [16] (cisplatin combination, concentration series, at 5 µM) it was 2.48%; in [17] (at 0.5 µM), -3.48% (inactive); in [17] (measured here: combo with BGB IC20, at 0.5 µM), -7.39%; in [17] (measured here: combo with cisplatin IC20, at 0.5 µM), -5.76%; in test [18] (at 0.5 µM) it was -1.11% (inactive). In addition, the inhibition was 6.95% in test [18] (cisplatin combination, at 0.5 µM); -101% in test [18] (cisplatin combination, at 5 µM); -16.8% in test [18] (measured here: BGB IC40 combination 0.05 uM, at 0.05 µM); 4.66% in [18] (single agent, at 5 µM); -6.23% (inactive) in [19] (at 0.5 µM); 8.94% in test [19] (cisplatin combo, at 5 µM). The inhibition in [19] (measured here: BGB IC40 combination, at 0.05 µM) is -10.5%; in test [19] (setting [24]) it was -26.7%; in [19] (single agent, at 5 µM) it was 14.2%; in test [20] (at 0.5 µM), 13.8% (inactive); in test [20] (setting [22]), 6.76%; in test [20] (setting [23]) it was 16%. In addition, the inhibition in [20] (single agent, at 0.05 µM) was -15.2%; in test [20] (single agent, at 5 µM), -29.6%.

For the origin of these results see PubChem BioAssay.
